Screening data from PubChem BioAssay.
Sfp inh: Sfp phosphopantetheinyl transferase inhibition; Q9F4F7; Biochemical Sfp PPTase activity, qHTS; Potency, µM, for inactives: largest response in the series, negative = inhibition, usual class: inhibitors; actives 3.5% (n = 310,000);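 note: the enzyme is Sfp with the accession as filed and its product quenches rhodamine fluorescence; 0% = enzyme reaction without inhibitor and -100% = no enzyme wells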
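Reaction rates are the 30-min fluorescence difference (ex 525, em 598 nm) in wells containing 15 nM Sfp, 5 uM rhodamine-CoA and 12.5 uM BHQ-2-YbbR at pH 7.6 with 10 mM MgCl2.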
VDR inhibitor: vitamin D3 receptor (human) inhibition; P11473; VDR-SRC2-3 peptide fluorescence polarization, 2 h; Potency, µM, for the others: max response, negative = inhibition, hits mostly inhibitors; actives 0.93% (n = 400,000)
Target sequence (P11473 whole entry, looked up): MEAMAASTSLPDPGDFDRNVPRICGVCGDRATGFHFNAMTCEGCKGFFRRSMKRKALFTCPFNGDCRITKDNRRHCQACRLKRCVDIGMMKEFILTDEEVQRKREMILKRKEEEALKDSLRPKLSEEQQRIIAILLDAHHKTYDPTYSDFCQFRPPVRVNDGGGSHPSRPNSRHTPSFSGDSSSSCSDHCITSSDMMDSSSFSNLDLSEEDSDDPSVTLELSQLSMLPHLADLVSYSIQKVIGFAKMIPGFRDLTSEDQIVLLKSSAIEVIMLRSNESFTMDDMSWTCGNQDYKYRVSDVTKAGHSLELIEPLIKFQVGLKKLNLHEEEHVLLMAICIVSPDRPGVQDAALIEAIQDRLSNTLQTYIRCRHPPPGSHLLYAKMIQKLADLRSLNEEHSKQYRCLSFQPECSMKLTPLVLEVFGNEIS
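Signal is fluorescence polarization, reporting how far test compounds block the interaction of VDR with the SRC2-3 coregulator peptide after a 2 h room-temperature incubation.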
TrxR1 inh: inhibitors of rat thioredoxin reductase 1; AID 588453; recombinant rTrxR1, NADPH fluorescence consumption, selenite substrate; actives 1% (n = 390,000); O89049; Potency, µM (titrated, usually from 114 µM), inactives show at the top dose activity change, negative = inhibition, most hits filed as inhibitors; note: nearly all actives have a fitted effect of over 65% in size
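Rat TrxR1 (90 nM in the dispensed reagent) was pre-reduced with 400 uM NADPH for 5 min at room temperature, then incubated with compound for 15 min. After 400 uM selenite was added, NADPH fluorescence (Ex 340/Em 450 nm) was followed for 8 min.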
PLK1 PBD inh: inhibitors of human PLK1 polo-box domain binding. Potency, µM, without a hit: max response, negative = inhibition, hits mostly inhibitors. P53350. actives 2.8% (n = 360,000). Plk1 PBD binding of FITC phosphopeptide, fluorescence polarization; note: series mostly up to about 57 µM; nearly all actives have a fitted effect of over 65% in size
mIDH1 inhibitor: human IDH1 R132H inhibition. IDH1-R132H enzyme, NADPH consumption, diaphorase/resazurin fluorescence. Potency, µM (doses to about 76.6 µM), without a hit: at the top dose activity change, negative = inhibition, actives largely listed as inhibitors. actives 0.093% (n = 390,000); note: nearly all actives have a fitted effect of over 65% in size
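IDH1-R132H (0.5 ug/mL) preincubated 30 min with compound, then NADPH (0.016 mM) and alpha-KG (2 mM) added; 80 min at RT, pH 7.5. Remaining NADPH coupled via diaphorase/resazurin to fluorescence (540/590 nm); concentration-response curves normalized to no-enzyme control.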
TrxR1 substrate: rat thioredoxin reductase 1 substrate activity | O89049 | AID 588456 | actives 0.01% (n = 390,000) | Potency, µM (doses to about 114 µM), without a hit: top-dose activity change, negative = substrate turnover | purified TrxR1 substrate turnover, NADPH consumption readout; note: nearly all actives have a fitted effect of over 50% in size
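Rat TrxR1, dispensed at 90 nM, was prereduced with 400 uM NADPH (final) for 5 min at ~22 deg C, then incubated with compound 15 min before 400 uM selenite. A first-read NADPH fluorescence drop versus no-compound background flagged substrates.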
Active calls of the source: *; ? = inconclusive; nt = no result shown; [ ] = dose if it differs, or a comment. Rows were chosen to be rich in hits. Some 5.2% of all compounds tested hit in one or more screens of this group. Calls come from the whole dose curve; as a rule, active = well fitted curve in the direction sought with a large enough effect; inconclusive = small, poorly fitted or top-dose-only effect, or another doubt; inactive = no such curve, though single readings can be large; an effect the other way counts as inactive or inconclusive. Unless noted, % is set by controls: 0 for no effect and ±100 for the full control effect; potency is the fitted concentration of half-maximal effect.

SMILES	Sfp inh	VDR inhibitor	TrxR1 inh	PLK1 PBD inh	mIDH1 inhibitor	TrxR1 substrate
Cc1ccc(S(=O)(=O)n2ccc3c(OCCOCCNCc4ccc(F)cc4)cccc32)cc1	71µM*	12%	22%[57.1 µM]	3%	7%	9%[57.1 µM]
Cc1c(NC(=O)CSC2=C(C#N)C(c3ccccc3F)CC(=O)N2)c(=O)n(-c2ccccc2)n1C (stereo not drawn)	14%	-3%	-5%	0%	1%	-8%
O=C(CCNS(=O)(=O)c1ccc2c(c1)CCN2C(=O)C1CC1)Nc1ccc(OC(F)(F)F)cc1	nt	14%	22%[57.1 µM]	nt	-12%	2%[57.1 µM]
Cc1ccccc1NC(=O)c1snc2c(=O)[nH]cnc12	10%	nt	nt	nt	nt	nt
Cc1ccccc1N=Nc1c(O)[nH]c2ccccc12	nt	-15%	?	?	7%	10%[57.1 µM]
Cc1ccc(C2/C(=C(/O)c3cnn(-c4ccccc4)c3C)C(=O)C(=O)N2CCN2CCOCC2)o1 (stereo not drawn)	50µM*	4%	-10%[57.1 µM]	1%	-2%	3%[57.1 µM]
CCOC(=O)C(C#N)(Cc1ccc2ccccc2n1)Cc1ccc2ccccc2n1	nt	23%	3%[2.29 µM]	-7%	3%	-3%[2.29 µM]
CSc1nc(N)c2ncn([C@@H]3O[C@H](COP(=O)(O)OP(=O)(O)OP(=O)(O)O)[C@@H](O)[C@H]3O)c2n1	-16%	-3%	14%[57.1 µM]	nt	nt	7%[57.1 µM]
Cc1cc(OCC(=O)N(Cc2ccccc2)C2CCS(=O)(=O)C2)ccc1Cl (stereo not drawn)	13%	4%	17%	-2%	-9%	1%
Cc1ccc(/C=N/N=C/c2ccc(C)cc2)cc1	10%	-15%	4%	21µM*	6%	1%
CCOc1ccc(C(=O)NC(=S)Nc2ccc(N3CCCCC3)cc2)cc1[N+](=O)[O-]	20µM*	?	5%	6µM*	1%	-5%
O=C(NCC(c1ccco1)S(=O)(=O)c1ccc(Cl)cc1)c1ccccc1F (stereo not drawn)	nt	14%	14µM*	nt	-5%	4%[57.1 µM]
COc1ccc(C(=O)OC2=C(C(=O)c3ccccc3)N(C)S(=O)(=O)c3ccccc32)cc1OC	nt	-18%	19%	nt	-7%	-2%
N#CC1=C(S)N(c2ccc(F)cc2)C(c2cccs2)NC1=O (stereo not drawn)	56µM*	?	-13%[57.1 µM]	-16%	1%	-5%
Cc1ccc(C(=O)O/N=C(\N)c2ccc(C(F)(F)F)cn2)cc1	-2%	17%	9%	-2%	-1%	-2%
CC(=O)NC1=C(NC2CCS(=O)(=O)C2)C(=O)c2ccccc2C1=O (stereo not drawn)	32µM*	?	?	?	14%	-17%
Cc1csc(C(C)NC(=O)c2ccc(OC3CCN(CCc4ccccc4)CC3)cc2)n1 (stereo not drawn)	0%	-19%	-1%[57.1 µM]	30µM*	-11%	7%[57.1 µM]
Cc1cc2nc3c(nc2cc1C)C(O)=C3O	79µM*	-20%	2.5µM*	8.4µM*	2%	1%
N[C@H](C(=O)O)C1[C@H](C(=O)O)[C@H]1C(=O)O (stereo partly drawn)	-22%	6%	nt	nt	nt	nt
CC12C=CC3(CN(Cc4ccccc4)C(=O)C3C1C(=O)NCc1ccco1)O2 (stereo not drawn)	-6%	-2%	56µM*	-6%	4%	8%
CC1(C)CN=c2s/c(=C\c3ccc(Cl)cc3)c(=O)n2C1	-8%	-26%	5%[57.1 µM]	4.7µM*	2%	-5%[57.1 µM]
CCSc1nc2c(c(=O)[nH]c(=O)n2C)n1CC(O)COc1ccccc1C (stereo not drawn)	?	-27%	16%	27µM*	7%	2%
O=C(N/C(=C/c1ccc(Cl)cc1)C(=O)N1CCOCC1)c1ccccc1	18%	-8%	1%	-5%	-2%	-6%
COC(F)(F)C(Cl)Cl	6%	-10%	nt	nt	nt	nt
COc1ccc(-c2coc3cc(O)ccc3c2=O)c(O)c1O	-99%	50µM*	nt	nt	nt	nt
COC(=O)CN(C)C1CC(=O)N(c2ccc(Cl)cc2)C1=O (stereo not drawn)	?	-1%	35µM*	-3%	7%	-1%
CCc1ccc(N(CC(=O)O)S(=O)(=O)c2c(C)noc2C)cc1	16%	-9%	22%	30µM*	1%	4%
COc1ccc(NS(=O)(=O)c2cccc(C(=O)NN=Cc3cc(Br)c(O)c(Br)c3)c2)cc1	nt	1%	15%[57.1 µM]	?	1%	-8%[2.29 µM]
